Compounds without any hit were thinned out: in the full panel of roughly 79,000, 15% have a hit. Active and inactive are the calls of the source. Rule as the data show it: active = growth inhibition above about 70%; inactive = the rest.
Columns and labels:
[1] = NCI Yeast Anticancer Drug Screen. Data for the mec2-1 strain (AID 157); settings: S. cerevisiae mec2-1 strain, hits give high values
Method in brief: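 Test agents were screened against the mec2-1 yeast strain, with defined DNA repair or cell cycle alteration. Growth was scored as inhibition against vehicle-only controls.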

[2] = NCI Yeast Anticancer Drug Screen. Data for the rad14 strain (AID 159);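 also: 0% = growth of vehicle-treated control cultures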; settings: S. cerevisiae rad14 strain growth inhibition, hits give high values
Method in brief: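 Readout: yeast growth inhibition, referenced to vehicle-only cultures. Strain bears a defined alteration in DNA damage repair.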

[3] = NCI Yeast Anticancer Drug Screen. Data for the sgs1 mgt1 strain (AID 161);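 also: 0% = growth of cultures given vehicle only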; settings: S. cerevisiae sgs1 mgt1 strain, hits give high values
Method in brief: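 Mutant yeast exposed to compound; growth scored against vehicle-only wells.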

[4] = NCI Yeast Anticancer Drug Screen. Data for the CLN2oe strain (AID 163);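 also: 0% = growth of vehicle-only control cultures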; settings: S. cerevisiae CLN2oe strain, hits give high values
Method in brief: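 Here, growth inhibition in a cell-cycle-altered yeast strain after compound exposure was quantified against vehicle control growth.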

[5] = NCI Yeast Anticancer Drug Screen. Data for the cln2 rad14 strain (AID 165);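 also: 0% = growth equal to vehicle treated cultures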; settings: S. cerevisiae cln2 rad14 strain, hits give high values
Method in brief: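 Growth of compound-exposed yeast (cln2 rad14 genotype) measured and expressed as inhibition relative to vehicle.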

[6] = NCI Yeast Anticancer Drug Screen. Data for the bub3 strain (AID 167); settings: S. cerevisiae bub3 mutant strain, hits give high values
Method in brief: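 Part of a panel of yeast mutants defective in DNA damage repair or cell cycle regulation. Each strain is grown with compound, and inhibition is calculated relative to solvent-treated cultures.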

[7] = NCI Yeast Anticancer Drug Screen. Data for the wt2 strain (AID 169);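 also: 0% = growth of vehicle-treated yeast cultures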; settings: S. cerevisiae wt2 strain growth inhibition, hits give high values
Method in brief: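 Genetically defined yeast strains from a DNA-repair/cell-cycle panel were used. Compound-exposed yeast growth was measured, and the inhibition was calculated relative to vehicle treatment.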

[8] = NCI Yeast Anticancer Drug Screen. Data for the mlh1 strain (AID 171);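 also: 0% = growth of vehicle-treated control cultures of the same strain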; settings: S. cerevisiae mlh1 strain growth inhibition, hits give high values
Method in brief: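 Here the genetically defined yeast mutant is grown with each compound, and the extent to which its growth falls below that of vehicle-exposed cells is reported.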

[9] = NCI Yeast Anticancer Drug Screen. Data for the sgs1 strain (AID 173);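 also: 0% = growth of vehicle-only control cultures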; settings: S. cerevisiae sgs1 mutant, hits give high values
Method in brief: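 Relative growth inhibition, referenced to vehicle, was determined in a yeast strain with a defined alteration affecting DNA damage repair or cell cycle control after compound exposure.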

[10] = NCI Yeast Anticancer Drug Screen. Data for the mlh1 rad18 strain (AID 175); settings: S. cerevisiae mlh1 rad18 strain growth inhibition, hits give high values
Method in brief: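 In this whole-cell yeast screen, a strain with altered DNA damage repair is challenged with compound, and its growth is measured against matched vehicle-treated controls.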

[11] = NCI Yeast Anticancer Drug Screen. Data for the rad18 strain (AID 177); settings: S. cerevisiae rad18 mutant growth inhibition, hits give high values
Method in brief: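 Screen uses a yeast strain with a defined lesion in DNA damage repair; compound effect is read as loss of growth compared to untreated vehicle cultures.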

[12] = NCI Yeast Anticancer Drug Screen. Data for the wt1 strain (AID 149);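 also: 0% = growth of vehicle-treated wt1 cultures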; settings: S. cerevisiae wt1 strain (SPY 50644) growth inhibition, hits give high values
Method in brief: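 The wt1 strain was treated with compounds, and growth was compared with vehicle-treated cultures to give inhibition.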

[13] = NCI Yeast Anticancer Drug Screen. Data for the rad50EPP+ strain (AID 151);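 also: 0% = growth of vehicle-treated control cultures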; settings: S. cerevisiae rad50 mutant strain, hits give high values
Method in brief: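 One strain with a rad50 alteration (rad50EPP+) was compound-treated, its growth then compared to that of vehicle controls.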

[14] = NCI Yeast Anticancer Drug Screen. Data for the mgt1 strain (AID 153); settings: S. cerevisiae mgt1 mutant growth inhibition, hits give high values
Method in brief: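 After exposure of the mgt1 yeast mutant to compound, growth was measured and reported as inhibition compared with vehicle controls.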

[15] = NCI Yeast Anticancer Drug Screen. Data for the rad50 strain (AID 155);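 also: 0% = growth of vehicle-only cultures of the same strain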; settings: S. cerevisiae rad50 strain growth inhibition, hits give high values
Method in brief: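 Cells are treated with compound, grown, and their growth is then scored against vehicle-only cultures of the same repair-deficient yeast strain.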

[16] = at 5.0 µM (retest, dose inferred, filed as 0.5)
[17] = at 50.0 µM (retest, dose inferred, filed as 5.0)

Measured: growth inhibition

NNc1nnc(-c2ccccc2)nc1Cc1ccccc1
inactive: [2]; at 1.2 µM -8% | [2]; at 3.7 µM -16% | [2]; at 11.0 µM -12% | [3]; [16] -7% | [4]; at 1.2 µM 25% | [4]; at 3.7 µM 18% | [4]; at 11.0 µM 11% | [5]; [16] 12% | [6]; at 1.2 µM 16% | [6]; at 3.7 µM 5% | [6]; [16] -9% | [6]; at 11.0 µM -17% | [7]; at 1.2 µM -34% | [7]; at 3.7 µM -30% | [7]; at 11.0 µM -11% | [8]; at 1.2 µM 6% | [8]; at 3.7 µM 4% | [8]; at 11.0 µM 27% | [9]; at 1.2 µM -15% | [9]; at 3.7 µM -15% | [9]; at 11.0 µM -6% | [10]; [16] -30% | [11]; at 1.2 µM -17% | [11]; at 3.7 µM -30% | [11]; at 11.0 µM -5%
active: [1]; at 100.0 µM 87% | [2]; at 33.0 µM 96% | [2]; at 100.0 µM 91% | [3]; [17] 95% | [3]; at 50.0 µM 82.9% | [4]; at 33.0 µM 97% | [4]; at 100.0 µM 93% | [5]; [17] 80% | [5]; at 50.0 µM 86% | [6]; at 33.0 µM 97% | [6]; [17] 96% | [6]; at 50.0 µM 89% | [6]; at 100.0 µM 90% | [7]; at 33.0 µM 95% | [7]; at 100.0 µM 91% | [8]; at 33.0 µM 97% | [8]; at 100.0 µM 83% | [9]; at 33.0 µM 91% | [9]; at 100.0 µM 94% | [10]; [17] 97% | [10]; at 50.0 µM 83.6% | [11]; at 33.0 µM 96% | [11]; at 100.0 µM 91%

COc1ccc(/C=C2\S/C(=N/Nc3nc(-c4ccccc4)cs3)NC2=O)cc1OC
inactive: [12]; at 1.2 µM 50% | [13]; at 1.2 µM 29% | [13]; at 3.7 µM 63% | [15]; at 1.2 µM 59% | [15]; [16] -4% | [1]; [16] -8% | [2]; at 1.2 µM 20% | [2]; at 3.7 µM 45% | [3]; [16] -4% | [4]; at 1.2 µM 44% | [5]; [16] 11% | [7]; at 1.2 µM 22% | [8]; at 1.2 µM 13% | [9]; at 1.2 µM 32% | [10]; [16] 12% | [11]; at 1.2 µM 35%
active: [12]; at 3.7 µM 90% | [12]; at 11.0 µM 97% | [12]; at 33.0 µM 96% | [12]; at 100.0 µM 95% | [13]; at 11.0 µM 93% | [13]; at 33.0 µM 97% | [13]; at 100.0 µM 97% | [14]; at 1.2 µM 92% | [14]; at 3.7 µM 97% | [14]; at 11.0 µM 98% | [14]; at 33.0 µM 97% | [14]; at 100.0 µM 93% | [15]; at 3.7 µM 87% | [15]; at 11.0 µM 96% | [15]; at 33.0 µM 97% | [15]; [17] 93% | [15]; at 50.0 µM 95.2% | [15]; at 100.0 µM 93% | [1]; at 1.2 µM 82% | [1]; at 3.7 µM 88% | [1]; at 11.0 µM 96% | [1]; at 33.0 µM 97% | [1]; [17] 87% | [1]; at 50.0 µM 95.5% | [1]; at 100.0 µM 94% | [2]; at 11.0 µM 84% | [2]; at 33.0 µM 93% | [2]; at 100.0 µM 92% | [3]; [17] 90% | [3]; at 50.0 µM 95.7% | [4]; at 3.7 µM 79% | [4]; at 11.0 µM 96% | [4]; at 33.0 µM 98% | [4]; at 100.0 µM 97% | [5]; [17] 95% | [5]; at 50.0 µM 91% | [6]; at 1.2 µM 82% | [6]; at 3.7 µM 93% | [6]; [16] 94% | [6]; at 11.0 µM 97% | [6]; at 33.0 µM 97% | [6]; [17] 98% | [6]; at 50.0 µM 98.3% | [6]; at 100.0 µM 97% | [7]; at 3.7 µM 79% | [7]; at 11.0 µM 97% | [7]; at 33.0 µM 95% | [7]; at 100.0 µM 96% | [8]; at 3.7 µM 75% | [8]; at 11.0 µM 96% | [8]; at 33.0 µM 94% | [8]; at 100.0 µM 88% | [9]; at 3.7 µM 73% | [9]; at 11.0 µM 88% | [9]; at 33.0 µM 95% | [9]; at 100.0 µM 92% | [10]; [17] 97% | [10]; at 50.0 µM 98.5% | [11]; at 3.7 µM 83% | [11]; at 11.0 µM 97% | [11]; at 33.0 µM 96% | [11]; at 100.0 µM 90%

CCOC(=O)c1sc2[n+](c1C)C(=O)/C(=C/c1cc(OC)c(OC)c(OC)c1)S2
inactive: [12]; at 1.2 µM 3% | [12]; at 3.7 µM 2% | [12]; at 11.0 µM 9% | [12]; at 33.0 µM 56% | [13]; at 1.2 µM 2% | [13]; at 3.7 µM 6% | [13]; at 11.0 µM 19% | [13]; at 33.0 µM 45% | [14]; at 1.2 µM 9% | [14]; at 3.7 µM 12% | [14]; at 11.0 µM 54% | [15]; at 1.2 µM 9% | [15]; at 3.7 µM 16% | [15]; [16] 1% | [15]; at 11.0 µM 18% | [15]; at 33.0 µM 68% | [15]; [17] 35% | [15]; at 50.0 µM 41% | [1]; at 1.2 µM 21% | [1]; at 3.7 µM 18% | [1]; [16] 6% | [1]; at 11.0 µM 34% | [1]; [17] 51% | [1]; at 50.0 µM 52.5% | [2]; at 1.2 µM 12% | [2]; at 3.7 µM 3% | [2]; at 11.0 µM 28% | [3]; [16] -4% | [3]; [17] 64% | [4]; at 1.2 µM 11% | [4]; at 3.7 µM 5% | [4]; at 11.0 µM 26% | [5]; [16] 13% | [5]; at 50.0 µM 55.5% | [6]; at 1.2 µM 12% | [6]; at 3.7 µM 7% | [6]; [16] -10% | [6]; at 11.0 µM 21% | [6]; at 33.0 µM 60% | [6]; [17] 12% | [6]; at 50.0 µM 40.9% | [6]; at 100.0 µM 66% | [7]; at 1.2 µM 2% | [7]; at 3.7 µM 3% | [7]; at 11.0 µM 47% | [8]; at 1.2 µM 9% | [8]; at 3.7 µM 9% | [8]; at 11.0 µM 36% | [9]; at 1.2 µM 17% | [9]; at 3.7 µM 23% | [9]; at 11.0 µM 48% | [10]; [16] 6% | [10]; [17] 60% | [10]; at 50.0 µM 25.1% | [11]; at 1.2 µM 19% | [11]; at 3.7 µM 27% | [11]; at 11.0 µM 40%
active: [12]; at 100.0 µM 88% | [13]; at 100.0 µM 76% | [14]; at 33.0 µM 86% | [14]; at 100.0 µM 93% | [15]; at 100.0 µM 87% | [1]; at 33.0 µM 76% | [1]; at 100.0 µM 92% | [2]; at 33.0 µM 77% | [2]; at 100.0 µM 92% | [3]; at 50.0 µM 80.5% | [4]; at 33.0 µM 76% | [4]; at 100.0 µM 83% | [5]; [17] 78% | [7]; at 33.0 µM 85% | [7]; at 100.0 µM 95% | [8]; at 33.0 µM 82% | [8]; at 100.0 µM 93% | [9]; at 33.0 µM 90% | [9]; at 100.0 µM 95% | [11]; at 33.0 µM 75% | [11]; at 100.0 µM 88%

Source: PubChem BioAssay (NCI)
